# KB-3-1 tox – qHTS assay for MDR1-selective chemotherapeutics: Primary screen using the parental adenocarcinoma cell KB-3-1; KB-3-1 viability, CellTiter-Glo ATP luminescence, 72 h; Potency, µM (series often up to 46.1 µM), hits mostly cytotoxic; 400,000 compounds, 1.4% hits; also: nearly all actives have a fitted effect of over 60% in size
#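 Here the drug-naive KB-3-1 line serves as comparator for MDR sub-line selectivity; cells received compound titrations, 72 h at 37 °C, then CellTiter-Glo readout.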
# HT1080 IDH1KD tx – qHTS for induction of synthetic lethality in tumor cells producing 2HG: qHTS for the HT-1080-IDH1KD cell line. HT-1080 IDH1 knockdown viability, ATP luminescence, 48 h. 360,000 compounds, 2% hits. Potency, µM (doses to about 46.1 µM), without a hit: at the top dose activity, negative = toxicity, actives largely listed as cytotoxic;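 also: 0% = DMSO wells and -100% = cell-free medium wells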
#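 Using the IDH1-knockdown HT-1080 line run in the same batch and compound series as the NT line, viability after 48 h at 37 °C was determined by CellTiter-Glo luminescence and expressed as % activity.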
# DT40 TDP1 no CPT – qHTS for Inhibitors of human tyrosyl-DNA phosphodiesterase 1 (TDP1): qHTS in cells in absence of CPT; DT40 Tdp1-/- hTDP1 cells, no CPT, ATP luminescence, 48 h; Potency, µM (top dose mostly 46.2 µM), for the others: at the highest dose activity change, negative = growth inhibition, most hits filed as inhibitors; 420,000 compounds, 15% hits; also: nearly all actives have a fitted effect of over 55% in size
#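 No-CPT arm: Tdp1-/-;hTDP1 DT40 cells (400/well) plus compounds, incubated ≥48 hr at 37 °C. Readout CellTiter-Glo luminescence.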
# TDP1 cell CPT – qHTS for Inhibitors of human tyrosyl-DNA phosphodiesterase 1 (TDP1): qHTS in cells in presence of CPT. chicken DT40 Tdp1-/-;hTDP1 cells + 20 nM CPT, ATP luminescence, 48 h. 420,000 compounds, 12% hits. Potency, µM (top dose mostly 46.2 µM), for the others: at the top dose activity change, negative = growth inhibition, hits mostly inhibitors; also: nearly all actives have a fitted effect of over 55% in size
#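 Cell growth measured by CellTiter-Glo luminescence after a minimum 48 h, 37 C compound exposure with 20 nM CPT in Tdp1-knockout DT40 cells stably expressing hTDP1, seeded 400/well; qHTS titration format.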
# HT1080-NT tox – qHTS for induction of synthetic lethality in tumor cells producing 2HG: qHTS for the HT-1080-NT fibrosarcoma cell line. HT-1080-NT fibrosarcoma viability, CellTiter-Glo ATP luminescence, 48 h. Potency, µM (titrated, usually from 46.1 µM), for the others: at the top dose activity, negative = less viability, most hits filed as cytotoxic. 360,000 compounds, 1.6% hits. AID 686970, 2013;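 also: NT is the 2HG producing partner of a matched IDH1 knockdown line; 0% = DMSO-treated cells and -100% = media-only wells without cells; nearly all actives have a fitted effect of over 55% in size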
#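 HT-1080-NT; 750 cells/well; 5% FBS RPMI; 48 h compound, 37 degrees C; CellTiter-Glo luminescence; curve fitting and curve-class assignment.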
# KB-V1 cytotox – qHTS assay for MDR1-selective chemotherapeutics: Primary screen using the drug-selected MDR subline cells KB-V1; KB-V1 MDR cells viability, CellTiter-Glo, 72 h; Potency, µM (top dose mostly 46.1 µM), actives largely listed as cytotoxic; 400,000 compounds, 3.4% hits; also: nearly all actives have a fitted effect of over 60% in size
#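 Cells of the MDR subline KB-V1 are plated, dosed with compound at multiple concentrations, and incubated 72 h at 37 degrees C; CellTiter-Glo is then added and luminescence read after 10 min.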
# An asterisk follows results filed as active; i = inactive; ? = inconclusive; . = no result given; ! = not confirmed by another sample; [ ] = remark or other dose. Hits are enriched below; roughly 19% of the tested compounds scored in any of these assays. Calls follow the shape of the dose curve; as a rule, active = well fitted curve in the direction sought with a large enough effect; inconclusive = small, poorly fitted or top-dose-only effect, or another doubt; inactive = no such curve, though single readings can be large; an effect the other way counts as inactive or inconclusive. Unless noted, % is scaled to controls: 0 for no effect and ±100 for the full control effect; potency is read from the fitted curve at half-maximal effect.
SMILES,KB-3-1 tox,HT1080 IDH1KD tx,DT40 TDP1 no CPT,TDP1 cell CPT,HT1080-NT tox,KB-V1 cytotox
Cc1ccc(-c2cn(-c3ccccc3)c3[n+]2CCCS3)cc1,1.84µM*!,?,0.366µM*,0.651µM*,?,i
Cc1cc(C(=O)Nc2cccc(-c3nc(CNC(=O)c4cnccn4)c(C)o3)c2)c(C)o1,.,.,?,3.6%[9.04 µM],.,.
Cn1c(-c2ccccn2)[n+](C)c2ccccc21,i,-3.3%,17.1%,-10.1%,8.1%,i
CCOC(=O)c1cccc(NC(=O)COc2ccc([N+](=O)[O-])cc2)c1,i,5.2%,?,?,4.8%,23.1µM*
O=C(c1ccco1)N1CCN(c2ncnc3c(-c4ccccc4)nsc23)CC1,i,1.8%,20.6µM*,18.4µM*,1.7%,?
CCOC(=O)c1c(C)oc2nc(C)nc(Nc3cc(C)cc(C)c3)c12,i,.,0.3%,4.6%,.,i
COc1cccc(/C=C2\CCC(C3CCCC3)C2=O)c1OC (centres undefined),i,-9.3%,?,?,-5.4%,i
CCOC(=O)c1ccccc1NC(=O)N1CCC(CN2CCOCC2)CC1,.,.,-25.6%,-8.7%,.,.
COc1cc(-c2coc3c(C(=O)NCc4ccccc4)cccc23)ccc1O,i,?,-76.5%,18.4µM*,18.4µM*,i
CCN1CCN(c2ncc(C(=O)N3CCN(c4ccccc4OC)CC3)c3ccccc23)CC1,i,17.7%,?,-23.3%,14.1%,i
CN(Cc1ccc(F)cc1)C(=O)c1cc(S(=O)(=O)N2CCCCC2)ccc1N1CCOCC1,i,-11.7%,16.4µM*,?,-14.1%,i
Cc1ccc(S(=O)(=O)N(C)c2ccc(N)cc2)cc1,i,1.9%,1.9%,-27.2%,10.8%,i
S=c1[nH]cnc2scc(-c3ccccc3)c12,i,5.3%,23.1µM*,?,-0.7%,?
CCC1CN(CC(=O)NCc2cccc(Br)c2)c2ccccc2S1 (centres undefined),i,.,.,.,.,?
Cc1ccn2c(NC3CCCC3)c(-c3ccsc3)nc2c1,i,-8.4%,-25.2%,?,0.9%,?
COc1cc(/C=C/C(=O)N2CCN(Cc3ccccc3)CC2)cc(OC)c1OC,i,0.0%,18.4µM*,-72.8%,-2.4%,i
COc1cccc(N2CC(O)=C(c3nc4ccccc4c(=O)[nH]3)C2=N)c1,4.61µM*,?,1.16µM*,1.46µM*,1.26µM*,?
COc1ccc(NC(=O)N2CCC3(CC2)CCN(C(=O)c2cccn2C)CC3)cc1,.,.,?,-19.3%,.,.
COc1ccc(NC(=O)c2cccc3c(Br)cccc23)cc1,i,-11.7%,?,?,-4.0%,i
Cc1csc(=O)n1CCC(=O)OCC(=O)NCc1ccccc1,i,-2.1%,-5.5%,8.0%,2.2%,i
CCN(Cc1nc(-c2cccc(C)c2)no1)C(=O)c1ccc2c(c1)OCO2,i,2.2%,-5.7%,-5.5%,-23.6%,?
O=C(NCCc1ccccc1)N1c2ccccc2Sc2ccccc21,i,?,16.4µM*,?,?,?

# Source: PubChem BioAssay (National Center for Advancing Translational Sciences (NCATS))
